Rows were chosen to be rich in hits. Some 6.5% of all compounds tested hit in one or more screens of this group.
VACV Venus inh – vaccinia inhibition (Venus reporter) | Vaccinia virus Venus reporter expression, fluorescence | Potency, µM (highest dose often 36.5 µM), inactives show at the highest dose activity change, negative = inhibition, usual class: inhibitors | actives 0.46% (n = 330,000); calls by dose curve; tested in A549 cells; note: potency is the fitted concentration of half-maximal effect; nearly all actives have a fitted effect of over 30% in size
Lassa entry inh – inhibitors of Lassa virus binding or cell entry | actives 1.2% (n = 300,000) | Potency, µM (highest dose often 37.9 µM), for inactives: at the top dose activity change, negative = inhibition, most hits filed as inhibitors | Lassa virus pseudotype entry inhibition, cell reporter | AID 540256; calls by dose curve; tested in HEK293 cells; note: potency is the fitted concentration of half-maximal effect; nearly all actives have a fitted effect of over 50% in size
FMDV antiviral – blocks foot and mouth disease virus; AID 1159524; Potency, µM (highest dose often 57.9 µM), for inactives: at the highest dose activity change, negative = inhibition, usual class: inhibitors; FMDV antiviral cell-based qHTS; actives 1.2% (n = 410,000); calls by dose curve; tested in HEK293T cells; note: read-out not given here; potency is the fitted concentration of half-maximal effect; nearly all actives have a fitted effect of over 45% in size
HCMV antiviral – blocks human cytomegalovirus replication. activity change, negative = inhibition, % at 57.5 µM. actives 4.5% (n = 410,000). HFF cells, HCMV-luciferase reporter, 72 h; active compounds read low; in the data active = activity change below about -60%; inconclusive = no clear call, values can overlap the other calls; inactive = above about -39%
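Human foreskin fibroblasts infected with luciferase-reporter HCMV at MOI 1 PFU/cell, compounds at two doses. Luciferase measured 72 h post infection; normalized to buffer-only basal and Salinomycin (10uM) controls.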
Vaccinia mCherry – vaccinia inhibition (mCherry reporter). Vaccinia virus mCherry reporter infection, fluorescence. actives 0.63% (n = 310,000). Potency, µM (doses to about 36.5 µM), for inactives: top-dose activity change, negative = inhibition, actives largely listed as inhibitors; calls by dose curve; tested in A549 cells; note: potency is the fitted concentration of half-maximal effect; nearly all actives have a fitted effect of over 35% in size
Marburg entry inh – inhibitors of Marburg virus binding or cell entry. Potency, µM (top dose mostly 37.8 µM), for the others: top-dose activity change, negative = inhibition, usual class: inhibitors. Marburg virus pseudotyped entry inhibition, cell reporter. actives 1.8% (n = 300,000); calls by dose curve; tested in HEK293 cells; note: potency is the fitted concentration of half-maximal effect
The depositor's hits bear a star; i = inactive; ? = inconclusive; . = no result shown; ! = not active in a repeat; [ ] = remark or other dose. % is set by controls: 0 for no effect and ±100 for the full control effect.

SMILES | VACV Venus inh | Lassa entry inh | FMDV antiviral | HCMV antiviral | Vaccinia mCherry | Marburg entry inh
Cc1cc(C)c(NC(=O)Nc2sc3nc4n(c(=O)c3c2C)CCC(C)CC4)c(C)c1 (centres undefined) | -19.5% | . | -8.7% | -3.2 | -18.4% | 18.8%[46.1 µM]
CCN1C(=O)/C(=C/c2nc3ccccc3c(=O)n2-c2ccccc2)c2ccccc21 | ? | ? | 25.1µM* | -102.2* | . | -24.6%
CC(C)(C)C(=O)Nc1cccc(-c2nc3ccccc3c(=O)o2)c1 | -11.6% | ? | . | 11.5 | -17.2% | -11.9%
CCCOc1ccc(C(=O)NNC(=S)NC(=O)CC)cc1 | . | 14.6µM* | -10.7% | -62.1* | . | ?
Cc1cc(NC(=O)N(C)CCc2c(C)nn(C)c2C)ccc1Br | 2.1% | -20.3%[46.1 µM] | 11.7% | 15.4 | -11.1% | .
O=C1/C(=C/c2cccnc2)CC/C1=C\c1cccnc1 | -10.3% | -2.8%[46.1 µM] | 28.2µM* | -98.7* | -4.8% | ?
Cn1c2c(c(=O)n(C)c1=O)C(C(F)(F)F)(C(F)(F)F)N=C(CCC1CCCCC1)N2 | ? | 2.59µM* | 14.1µM* | -103.0* | ? | 11.2µM*
COc1ccc2cc(/C=N/O)c(Cl)nc2c1 | -1.3% | ? | 24.3% | 52.2 | i | 16.9%
Cc1ccccc1-n1c(SCC(=O)NC(N)=O)nc2sc(-c3ccccc3)cc2c1=O | -27.8% | -4.2% | -7.0% | -71.2* | ? | ?
CCCN1CCc2c(sc(NC(=O)c3ccc(S(=O)(=O)N4CCN(C(=O)OCC)CC4)cc3)c2C(N)=O)C1 | . | . | -23.4% | -2.7 | . | .
COC(=O)c1ccc(C2c3c(-c4ccc(Br)cc4)n[nH]c3C(=O)N2c2ccc(Cl)cc2)cc1 (centres undefined) | ? | ? | ? | -103.4* | ? | ?
N#Cc1c(Nc2ccccc2)sc(C(=O)c2ccccc2)c1N | -9.4% | -25.7% | -8.7% | -28.0 | . | 1.2%
Oc1ccc2c3c1O[C@H]1c4[nH]c5ccccc5c4C[C@@]4(O)C(C2)N(CC2CC2)CCC314 (some centres undefined) | -6.1% | 18.3µM* | -18.3% | . | -18.0% | 16.4µM*
CCOc1ccc(C(c2c(NC(=O)c3ccccc3)sc(C)c2C)N2CCN(CCO)CC2)cc1 (centres undefined) | -15.5% | ? | -7.7% | -35.9 | -14.1% | 8.91µM*
Cc1cc(C)nc(S[C@H]2C[C@@H](C(=O)N3CCN(c4ccccc4F)CC3)N(Cc3ccccc3C(F)(F)F)C2)n1 | -3.6% | . | 3.9% | . | -1.3% | .
Oc1ccc(CN2CCC(Cc3ccccc3)CC2)c2cccnc12 | ? | 2.82µM* | ? | -101.0* | -20.6% | ?
C=C1C=C(C(F)F)n2ncc(C(=O)N3CCN(c4ccccn4)CC3)c2N1 | -16.2% | . | . | . | 3.6% | .
Nc1ccccc1N1CCN(C(=O)c2ccccc2)CC1 | -4.1% | 1.7% | -10.1% | -21.1 | -11.7% | -13.4%
Cc1cc(Cl)c(S(=O)(=O)NC2CCCC2)cc1OCC(=O)NC1CCCCC1 | . | ? | -12.2% | -90.1* | . | ?
COc1ccc(-n2c(SCC(=O)Nc3cc(C)cc(C)c3)nc3c(oc4ccccc43)c2=O)cc1 | -6.8% | . | 0.0% | -3.0 | -4.6% | -19.8%[46.1 µM]
CCCn1c(/C=N/Nc2nc3ccccc3[nH]2)nc2ccccc21 | ? | 12.6µM* | ? | -99.5* | 10µM* | ?
C[C@H]1C(=O)N(C)CCN1C(=O)c1ccc(OC2CCN(CCc3ccccc3)CC2)cc1 | -19.5% | . | -11.9% | -29.7 | -6.0% | .
Cc1c(C#N)c(NC(=O)CCl)n(Cc2ccc(F)cc2)c1C | . | . | 12.6µM* | -67.7* | . | .
O=C(NCC1CC1)C1=COC2=NC(=O)N(Cc3cccc(Cl)c3)CCN12 | . | . | . | -6.9 | . | .
CC1(C)C(O)CC(O)[C@]2(C)C1CC(O)[C@]1(C)C2CC[C@@]2(C)C(c3ccoc3)OC(=O)C3O[C@]312 (some centres undefined) | -17.4% | . | -18.9% | . | -21.5% | .
SMILES | VACV Venus inh | Lassa entry inh | FMDV antiviral | HCMV antiviral | Vaccinia mCherry | Marburg entry inh
CCOC(=O)N1CCN(/[N+]([O-])=N/Oc2ccc([N+](=O)[O-])cc2[N+](=O)[O-])CC1 | . | ? | . | . | . | -11.9%
CC(C)(C)c1ccc(NC(=O)c2cc(C3CCCN(S(=O)(=O)c4cccc5cccnc45)C3)on2)cc1 (centres undefined) | -15.2% | . | ? | -85.7* | -12.8% | .
O=c1c2ccccc2nc(N/N=C/c2c(O)ccc3ccccc23)n1O | ? | 0.631µM* | 0.0% | -101.4* | . | 0.794µM*
COc1cc(C#Cc2c(-c3cncn3C)n(C)c3ccc(-c4cc(OC)c(OC)c(OC)c4)cc23)cc(OC)c1 | 11.2µM* | . | -11.2% | -2.7 | ? | .
COc1ccc(-c2nc3cnc(Oc4cccc(Cl)c4)nc3n(CCC#N)c2=O)cc1 | . | . | 6.4% | . | . | .
O=C(O[C@@H]1Cc2c(O)cc(O)cc2OC1c1ccc(O)c(O)c1)c1cc(O)c(O)c(O)c1 (some centres undefined) | -12.9% | . | 4.6% | . | -5.7% | .
COc1ccccc1Nc1nc(-c2ccccc2O)nc2ccccc12 | -9.1% | 7.7%[46.1 µM] | -8.9% | -69.5* | i | -8.7%[46.1 µM]
O=C(O)c1cc(/C=C/c2ccc(N3CCOCC3)cc2)nc2ccccc12 | -0.9% | ? | 10µM* | -13.1 | i | ?
Cc1cccc(C)c1NC(=O)C(Cl)=C(Cl)Cl | -21.3% | -4.5% | 1.3% | -89.0* | ? | ?
COc1ccc(CCNC(=O)c2ccc(Cl)c(S(=O)(=O)N3CCCCCC3)c2)cc1 | . | . | 14.1µM* | -85.7* | . | .
COc1ccc(Nc2nc(-c3c(C)nc4ncccn34)cs2)cc1 | ? | . | ? | -97.8* | ? | .
COc1cccc(Cc2nc3cccnc3n2C2CCN(C(=O)c3n[nH]c4c3CCCC4)CC2)c1 | 1.5% | . | -15.1% | . | -13.1% | .
S=C(NNc1nc(Nc2ccccc2)nc(N2CCCCC2)n1)NC1CCCCC1 | -8.9% | -5.8% | -14.5% | -32.5 | -16.2% | 10µM*
O=C(CN1CCN(c2ccccc2)CC1)Nc1ccccc1Cl | . | . | -20.0% | -33.3 | . | .
O=C(CCc1ccccc1)NNC(=O)c1ccccc1C(=O)O | -4.9% | 4.61µM* | -7.3% | 38.2 | -7.4% | -1.6%
COc1cc(C#Cc2c(-c3cncn3C)n(C)c3ccc(-c4ccc(OC)nc4)cc23)cc(OC)c1 | 28.2µM* | . | ? | -4.6 | ? | .
O=C(CSc1nc2ccccc2nc1Cc1ccc(Cl)cc1)N1CCc2ccccc21 | -14.3% | 9.2%[46.1 µM] | 0.0% | 0.0 | -20.7% | .
COCCNC(=O)C1CCCN(Cc2cccc(C#N)c2)CC1 (centres undefined) | 14.9% | . | -17.1% | -61.0* | 41.3% | .
C[C@@H]1CN(C(=O)OC(C)(C)C)CCN1c1ccc(N2CC[C@@H](O)C2)c(C#N)c1 | . | . | . | -5.7 | . | .
O=C(/C=C/c1ccc(F)cc1)NCc1cccs1 | -14.3% | ? | 54.1% | 16.5 | i | -8.5%
O=C(Nc1ccccc1F)c1cnn2c1NC(=C1CC1)C=C2C(F)F | -5.2% | . | . | . | i | .
CC(C)CON=C1C[C@@H](O)[C@@H](O)[C@@H]2[C@H]3C(=O)N(C[C@@H]4CCCO4)C(=O)[C@@H]3CC[C@@H]12 | . | . | . | . | . | 10.4%[14.2 µM]
CCOC(=O)C1=CCN(S(=O)(=O)c2ccc(Cl)cc2)C1c1cccc(F)c1 (centres undefined) | . | . | . | -26.9 | . | .
Cc1ccc(-c2ccc(=O)n(Cc3ccc(F)cc3)n2)cc1 | -11.0%[7.34 µM] | -2.2%[46.1 µM] | -23.4% | -63.2*! | -11.8%[7.34 µM] | 0.3%[46.1 µM]
